Our source for the binding signal values is article PMC7819943, “Rice protein-binding microarrays: a tool to detect cis-acting elements near promoter regions in rice”.

Over roughly 39,000 sequences, “fluorescence intensity (a.u.)” has its median near 4,300; the highest 2% begin near 39,000. The full list was thinned out, with the highest values kept by preference.

The assay deals with T1, OsSMF1 (Oryza sativa, UniProt Q6ZLB0 1-436).
T1 sequence: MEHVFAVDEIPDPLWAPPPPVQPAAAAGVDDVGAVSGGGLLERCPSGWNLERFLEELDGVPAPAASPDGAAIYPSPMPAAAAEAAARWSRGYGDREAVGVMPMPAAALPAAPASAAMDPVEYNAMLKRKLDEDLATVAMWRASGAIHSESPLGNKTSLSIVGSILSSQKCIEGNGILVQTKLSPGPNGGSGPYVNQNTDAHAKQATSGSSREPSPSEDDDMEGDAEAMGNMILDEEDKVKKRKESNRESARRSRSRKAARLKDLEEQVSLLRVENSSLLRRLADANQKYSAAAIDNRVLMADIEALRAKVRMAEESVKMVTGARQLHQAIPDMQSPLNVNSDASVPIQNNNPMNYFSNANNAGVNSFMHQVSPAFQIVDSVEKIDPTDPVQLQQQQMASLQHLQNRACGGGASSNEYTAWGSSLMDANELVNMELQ
As to the kind of experiment: protein-binding microarray (RPBM); PBS, 2% BSA, 51.3 ng/ul salmon testes DNA, 50 uM zinc acetate, 200 nM TF, 25 C, 1 h; high values mean tight binding. The settings on record: protein: recombinant; tags: N-terminal polyhistidine and DsRed monomer fusion (pET32a); chain copies: 2; label: CyDye5-dUTP incorporated in the synthesized complementary strand; 3' TTTTT single-stranded linker to array surface; dsDNA, one strand shown. The method, boiled down:
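Binding signal is defined as the fluorescence intensity of each feature in arbitrary units, read on an Axon 4000B scanner. Transcription factors with N-terminal polyhistidine and DsRed fusions came from E. coli BL21-CodonPlus and were purified on Ni–NTA. They were incubated at 200 nM for 1 h at 25 °C on a custom Agilent array that had been made double-stranded with Cy5-dUTP, with 50 µM zinc acetate present, and the array was washed.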
Consider “AGCATGCACCTTGATCACGGGAACGAGCTAGCGAGAGGCACGGAGTCACCTAGTGCAG”, for which the binding signal was 3720 fluorescence intensity (a.u.).

With “GCGTGGGGCGCCGGTGGCGGAGGGTGGGGACGACAACCAGCGGAGTCACCTAGTGCAG”, the binding signal was 65500 fluorescence intensity (a.u.).

Take “CCTAAAATACATGACCAGCCCACACAGGACTTAACCCACACGGAGTCACCTAGTGCAG”: the binding signal is 3230 fluorescence intensity (a.u.).

For “CGTACTCATCTCCTACACATCATCTCCAATTAATCTAATTCGGAGTCACCTAGTGCAG”, the binding signal is 3180 fluorescence intensity (a.u.).

Regarding “ACCACGACCACCACAACACCACCACCTCTTCTCCTAGTCACGGAGTCACCTAGTGCAG”, the binding signal is 3570 fluorescence intensity (a.u.).

Turning to “CTAAAACCACATATAAGGAGTGTCCTGTAGCAAAATTTCCCGGAGTCACCTAGTGCAG”, the binding signal was 4200 fluorescence intensity (a.u.).

For “GCTCGCCTTTTATCGCAGCCAAAGCCATGAAATTTCCCCACGGAGTCACCTAGTGCAG”, the binding signal was 27500 fluorescence intensity (a.u.).

As for “TTGTACCAGCTAACTCATCACCACGCAGGCCAGAGTAGTACGGAGTCACCTAGTGCAG”, the binding signal is 45900 fluorescence intensity (a.u.).

As to “ATGTTGACTCGTTTGCCTGTGTTCCTCTTGCTGCTATTCACGGAGTCACCTAGTGCAG”, the binding signal was 3230 fluorescence intensity (a.u.).

For “CTTGGCCCAGAAACAACACACACACTCAAATCTGGATCCACGGAGTCACCTAGTGCAG”, the binding signal was 3790 fluorescence intensity (a.u.).

Regarding “AGATTAGTTTTCCCATATATTTCTTGTCAGTCGTCGTCATCGGAGTCACCTAGTGCAG”, the binding signal was 3760 fluorescence intensity (a.u.).

With “TGCTTCCCCTGTTCTGATCACCTGCGCACACGGGTGCTCACGGAGTCACCTAGTGCAG”, the binding signal is 49200 fluorescence intensity (a.u.).

As for “CTCTGTGCTGAAATGGTTAGGTATGTTTTCTTTCTGCTCTCGGAGTCACCTAGTGCAG”, the binding signal was 40700 fluorescence intensity (a.u.).

For “GCGCATTGGCGAGGACTGCGACTATCTGGGAAGCGTGAAGCGGAGTCACCTAGTGCAG”, the binding signal was 51500 fluorescence intensity (a.u.).

As to “ATGCAGGCCACCTCACGCCACACGCTGTATCGCGCCCATACGGAGTCACCTAGTGCAG”, the binding signal was 5790 fluorescence intensity (a.u.).

Take “TCATACTGCCATCATACCATCCTACAATAGACAAATTTAACGGAGTCACCTAGTGCAG”: the binding signal is 54300 fluorescence intensity (a.u.).

Consider “GGGATGTCACACCGTCGAAGGCGTCCAGCTGTCAACATATCGGAGTCACCTAGTGCAG”, for which the binding signal was 4720 fluorescence intensity (a.u.).

Consider “GCGGTTTCCTAGTTGACTGACCAAACAATTCATATATATTCGGAGTCACCTAGTGCAG”, for which the binding signal is 6140 fluorescence intensity (a.u.).

Take “ACTGTTATTCCTACAGGCCAAAGCTGACCTAACCAATTCACGGAGTCACCTAGTGCAG”: the binding signal was 46800 fluorescence intensity (a.u.).

As for “ACAAACTTCCAACTTTTCTATCACATCGTTCCAATTTCAACGGAGTCACCTAGTGCAG”, the binding signal was 22100 fluorescence intensity (a.u.).

Regarding “GCCAGCTGCCACGTGGGACAAAATCGGGGTCAAAACCACCCGGAGTCACCTAGTGCAG”, the binding signal is 12700 fluorescence intensity (a.u.).

Consider “TCCTCCCACGCTTCTTCTTCTTCTTCTTCTTCCCTTTCCCCGGAGTCACCTAGTGCAG”, for which the binding signal is 9800 fluorescence intensity (a.u.).

For “TAATTCAGCTTAATAAATTCGTCCAGCTGTTTACTGACTGCGGAGTCACCTAGTGCAG”, the binding signal was 52800 fluorescence intensity (a.u.).

Turning to “GAAGTGGTTCTGCACTGTGATTTGAAGCCTAGCAACGTGCCGGAGTCACCTAGTGCAG”, the binding signal is 35800 fluorescence intensity (a.u.).

In the case of “ACTGGCTTCAATTTATCTATAGCTAATCTAATAGCTAATTCGGAGTCACCTAGTGCAG”, the binding signal was 33900 fluorescence intensity (a.u.).

“AGGATTTCATGTGTTTTGGTTAACATATTCATGTGTGTCTCGGAGTCACCTAGTGCAG”: the binding signal is 3500 fluorescence intensity (a.u.).

On to “AGCCTCTTCCATCTCGAGCCAGCTCATATTGATTATCCAACGGAGTCACCTAGTGCAG”, for which the binding signal was 4850 fluorescence intensity (a.u.).

In the case of “ACTAAACAGATTTTCTTTAAAGTTTATGCAGAAAAGTTTCCGGAGTCACCTAGTGCAG”, the binding signal is 5060 fluorescence intensity (a.u.).

In the case of “CGTCGCCGTCGCCTCGCCTCGTCACGGCCGCCTCCGCCATCGGAGTCACCTAGTGCAG”, the binding signal was 7920 fluorescence intensity (a.u.).

On to “CGGACTGAGCTGCCTCGCCCGCCTCCGAGCAGTTGGGGAACGGAGTCACCTAGTGCAG”, for which the binding signal was 40900 fluorescence intensity (a.u.).

Turning to “CCATCTGCGGCGTACTTGCCACTTTTCTTCGATCGGCACCCGGAGTCACCTAGTGCAG”, the binding signal is 3550 fluorescence intensity (a.u.).

“AGAAGAAGAGGAAGCTGTGGGTCAGGTGGGTTTCCGCCCACGGAGTCACCTAGTGCAG”: the binding signal is 41300 fluorescence intensity (a.u.).

With “GACGGCGCGGTCGACCCGCCGTCTGCCACGTCAGCTTGCCCGGAGTCACCTAGTGCAG”, the binding signal was 27400 fluorescence intensity (a.u.).

For “ACTGGCCGTGACGCATTTCAACCTCTTGATCTGAACTGCCCGGAGTCACCTAGTGCAG”, the binding signal is 3620 fluorescence intensity (a.u.).

As to “CTACATATCAGGTGTCCACGTCACCCTCTCTCTTTCCCCTCGGAGTCACCTAGTGCAG”, the binding signal was 37200 fluorescence intensity (a.u.).

“TATAAGCACAATGCAGCCTAGTTGTTGCCGTGACCTGAGTCGGAGTCACCTAGTGCAG”: the binding signal was 3180 fluorescence intensity (a.u.).

As to “TCTGACTGCCTCCGTCACTCCGTGCCTCGTTGGGAGCAGCCGGAGTCACCTAGTGCAG”, the binding signal was 5300 fluorescence intensity (a.u.).

In the case of “AGCTGTGTTGCTAATTGTGGCATTGTGATGTGATGATCCCCGGAGTCACCTAGTGCAG”, the binding signal was 3160 fluorescence intensity (a.u.).

On to “AGCGGCAGTAGCAAGGGAGCTAGGCCCCGAAGGAAAACCGCGGAGTCACCTAGTGCAG”, for which the binding signal is 46000 fluorescence intensity (a.u.).

As to “GAGTCCGGCGTGATGCCGTGATGACGCCGCAACGCGGCATCGGAGTCACCTAGTGCAG”, the binding signal is 9060 fluorescence intensity (a.u.).

Turning to “CATGTTTGTGAAGTGACGTATTACATATTGATCTATTTGACGGAGTCACCTAGTGCAG”, the binding signal is 8700 fluorescence intensity (a.u.).

Consider “CCCTTCGTCGACACGCACCCCTGACCTCATATTTTCGCTTCGGAGTCACCTAGTGCAG”, for which the binding signal is 5650 fluorescence intensity (a.u.).
